As a reminder, the AC50 is the concentration at which the activity in the assay is half-maximal.

Our source for the AC50 and outcome values is PubChem BioAssay (EPA / NIEHS).

Where “and” joins values, the source holds several entries; their conditions need not be identical. Equal entries are not always repeated. Where a structure was tested more than once in an assay, its records may differ in their call. Calls of active or inactive are those of the source. Rule for the calls: active = hit-call score of the fitted dose curve at least 0.9, where 1 is the maximum; inactive = score below 0.9.

Experiment [1] can be described thus: BSK_hDFCGF_Proliferation: Cell Proliferation Assessment in the BioMAP Diversity Plus: hDFCGF Assay (AID 2283059).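 Note: curves fitted for both rise and fall of signal versus DMSO baseline.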 To be noted: primary human foreskin fibroblasts. In short, it runs like this: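 Steps: dose primary human dermal fibroblasts (foreskin); […] fix in 10% TCA; stain with 0.1% SRB; read 560 nm; fit gain or loss of signal against DMSO.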
Read-out in experiment [2]: Macrophage colony-stimulating factor (MCSF), CSF1 (gene 1435)
In words: BSK_hDFCGF_MCSF: BioMAP Diversity Plus: hDFCGF Assay for Macrophage colony-stimulating factor (MCSF) Biomarker Activity (AID 2283060). Particulars: primary human foreskin fibroblasts; actives raise or lower the signal. In short, it runs like this: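 ELISA read-out of M-CSF in human dermal foreskin fibroblast cultures, 24 h after chemical dosing; gain or loss of signal fitted bidirectionally relative to DMSO baseline.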

Experiment [3] is described as follows: BSK_hDFCGF_SRB: Viability Assessment in the BioMAP Diversity Plus: hDFCGF Assay (AID 2283061).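 Note: cells exposed to compound for 24 h before the read.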 To be noted: primary human foreskin fibroblasts. In short, it runs like this:
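Primary human foreskin fibroblasts; 24 h post-dose; fixed 10% TCA, stained 0.1% SRB, A560 read; total protein as overt cytotoxicity measure; curves fit bidirectionally vs DMSO control.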

Read-out in experiment [4]: TIMP metallopeptidase inhibitor 1 (TIMP1), TIMP1 (gene 7076)
Nature of the experiment: BSK_hDFCGF_TIMP1: BioMAP Diversity Plus: hDFCGF Assay for TIMP metallopeptidase inhibitor 1 (TIMP1) Biomarker Activity (AID 2283062). Particulars: primary human foreskin fibroblasts; actives raise or lower the signal. In short, it runs like this:
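ELISA readout of TIMP-1 from human dermal foreskin fibroblast cultures 24 h post-dosing. Curves were fitted in both directions against DMSO baseline, with SRB total-protein staining in parallel cultures as a cytotoxicity check.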

Read-out in experiment [5]: Monokine induced gamma interferon (MIG), CXCL9 (gene 4283)
In words: BSK_hDFCGF_MIG: BioMAP Diversity Plus: hDFCGF Assay for Monokine induced gamma interferon (MIG) Biomarker Activity (AID 2283063). To be noted: primary human foreskin fibroblasts; actives raise or lower the signal. An outline of the steps: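 Fibroblasts (human foreskin, primary) dosed, 24 h, MIG by ELISA; fit bidirectional vs DMSO.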

Read-out in experiment [6]: Matrix Metallopeptidase 1 (MMP1), MMP1 (gene 4312)
Nature of the experiment: BSK_hDFCGF_MMP1: BioMAP Diversity Plus: hDFCGF Assay for Matrix Metallopeptidase 1 (MMP1) Biomarker Activity (AID 2283064). Particulars: primary human foreskin fibroblasts; actives raise or lower the signal. In short, it runs like this: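 Primary human foreskin fibroblasts in the hDFCGF system were dosed with test chemical, and MMP1 was measured by ELISA 24 h later. Values come from bidirectional curve fitting against the DMSO baseline.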

Read-out in experiment [7]: Vascular cell adhesion molecule 1 (VCAM1), VCAM1 (gene 7412)
Nature of the experiment: BSK_hDFCGF_VCAM1: BioMAP Diversity Plus: hDFCGF Assay for Vascular cell adhesion molecule 1 (VCAM1) Biomarker Activity (AID 2283065).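 For AC50: VCAM-1 protein level quantified by ELISA after 24 h chemical exposure.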 Particulars: primary human foreskin fibroblasts; actives raise or lower the signal. In short, it runs like this: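 ELISA read-out of VCAM-1 on human skin fibroblasts, 24 h post-dose; gain or loss of signal fitted bidirectionally against DMSO baseline.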

Read-out in experiment [8]: Plasminogen activator inhibitor-1 (PAI1), SERPINE1 (gene 5054)
Nature of the experiment: BSK_hDFCGF_PAI1: BioMAP Diversity Plus: hDFCGF Assay for Plasminogen activator inhibitor-1 (PAI1) Biomarker Activity (AID 2283066). Particulars: primary human foreskin fibroblasts; actives raise or lower the signal. In short, it runs like this: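 Primary dermal fibroblasts (human foreskin), hDFCGF system; compound 24 h; PAI-1 by ELISA; bidirectional fit vs DMSO control.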

Read-out in experiment [9]: Intercellular Adhesion Molecule 1 (ICAM1), ICAM1 (gene 3383)
In words: BSK_KF3CT_ICAM1: BioMAP Diversity Plus: KF3CT Assay for Intercellular Adhesion Molecule 1 (ICAM1) Biomarker Activity (AID 2283067). To be noted: primary human keratinocytes with fibroblasts; actives raise or lower the signal. In short, it runs like this:
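ELISA readout of ICAM-1; KF3CT human skin co-culture (keratinocytes + foreskin fibroblasts), 24 h post-dose; gain/loss fit vs DMSO baseline.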

Read-out in experiment [10]: Interferon-gamma inducible Protein 10 (IP10), CXCL10 (gene 3627)
Nature of the experiment: BSK_KF3CT_IP10: BioMAP Diversity Plus: KF3CT Assay for Interferon-gamma inducible Protein 10 (IP10) Biomarker Activity (AID 2283068). To be noted: primary human keratinocytes with fibroblasts; actives raise or lower the signal. In short, it runs like this: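 KF3CT co-culture (keratinocytes + foreskin fibroblasts), 24 h compound, IP-10 by ELISA; bidirectional fit vs DMSO baseline.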

With `C=CCC1=C(C)[C@@H](OC(=O)[C@@H]2[C@@H](C=C(C)C)C2(C)C)CC1=O`, the AC50 in [1] is 33.1 µM (active); in experiment [2], 32.2 µM (active); in [3], 34.9 µM (active); in experiment [4] it was 32.1 µM (active); in experiment [5] it was 31.6 µM (active); in experiment [6], 31 µM (active). Moreover, the figures for the AC50 in experiment [7] and in experiment [8] were 29.6 µM (active) and 36.6 µM (active), respectively. The outcome in experiment [9] and in experiment [10] was inactive.
In the case of `CC1=C(C(=O)Nc2ccccc2)SCCO1`, the outcome in experiment [1], in experiment [2], in experiment [3], in [4], in [5] and in [6] was inactive. In addition, the result in experiment [7], in experiment [8], in [9] and in experiment [10] was inactive.
Take `CCCCNC(=O)OCC#CI`: the AC50 in experiment [1] is 134 nM (active) and 534 nM (active); in experiment [2] it was 5.14 µM (active) and 9.67 µM (active); in experiment [3] it was 12.4 µM (active) and 3.49 µM (active); in experiment [4], 7.08 µM (active) and 26 µM (active); in experiment [5], 5.27 µM (active) and 3.85 µM (active); in experiment [6] it was 8.48 µM (active) and 7.13 µM (active). In addition, the AC50 was 3.08 µM (active) and 10.7 µM (active) in experiment [7]; 7.77 µM (active) and 7.46 µM (active) in experiment [8]; 35.1 µM (active) and 15.5 µM (active) in experiment [9]; 33.2 µM (active) and 11.9 µM (active) in experiment [10].
Consider `Cc1ccc(-c2c(Cl)nc(C#N)n2S(=O)(=O)N(C)C)cc1`, for which the AC50 is 17 µM (active) in experiment [1]; 14.3 µM (active) in experiment [2]; 14.5 µM (active) in experiment [3]; 18.3 µM (active) in [4]; 4.39 µM (active) in experiment [7]. Besides, the outcome in [5], in [6], in [8], in experiment [9] and in [10] was inactive.
Take `Cc1cc(Cl)ccc1OCC(=O)O`: the result in [1], in experiment [2], in experiment [3], in experiment [4], in [5] and in [6] was inactive. For the same molecule, the result in experiment [7], in experiment [8], in experiment [9] and in [10] was inactive.
For the molecule `COP(N)(=O)SC` (configuration not stated), the result in [1], in [2], in experiment [3], in [4], in [5] and in experiment [6] was inactive. Also, the outcome in experiment [7], in [8], in experiment [9] and in experiment [10] was inactive.
As to `O=C(O)c1nc(Cl)ccc1Cl`, the result in experiment [1], in experiment [2], in experiment [3], in [4], in experiment [5] and in experiment [6] was inactive. For the same molecule, the result in experiment [7], in [8], in experiment [9] and in [10] was inactive. Moreover, the AC50 in [10] was 147 nM (active).
With `COc1ccc(C(c2ccc(OC)cc2)C(Cl)(Cl)Cl)cc1`, the AC50 was 6.21 µM (active) in experiment [1]; 9.16 µM (active) in [2]; 11 µM (active) in experiment [3]; 5.09 µM (active) in experiment [6]; 20 µM (active) in experiment [7]; 14.7 µM (active) in [8]. The outcome in experiment [4], in experiment [5], in experiment [9] and in experiment [10] was inactive.
On to `CC(C)(C)c1ccc(CSc2cnn(C(C)(C)C)c(=O)c2Cl)cc1`, for which the AC50 in experiment [1] was 4.68 µM (active); in experiment [2], 7.69 µM (active); in experiment [7], 31.6 µM (active); in [10], 31300 nM (active). Also, the result in experiment [3], in experiment [4], in experiment [5], in [6], in experiment [8] and in experiment [9] was inactive.
`N#CC(CCc1ccc(Cl)cc1)(Cn1cncn1)c1ccccc1` (configuration not stated): in experiment [1], the AC50 is 1.78 µM (active). In addition, the outcome in experiment [2], in experiment [3], in [4], in experiment [5], in experiment [6] and in experiment [7] was inactive. In addition, the result in [8], in experiment [9] and in experiment [10] was inactive.
With `CNC(=O)ON=CC(C)(C)SC`, the outcome in experiment [1], in experiment [2], in [3], in experiment [4], in [5] and in experiment [6] was inactive. In addition, the result in [7], in experiment [8] and in experiment [9] was inactive. For the same molecule, in experiment [10], the AC50 is 428 nM (active).
As to `COc1nc(C)nc(NC(=O)NS(=O)(=O)c2ccccc2Cl)n1`, the result in [1], in [2], in experiment [3], in [4], in experiment [5] and in experiment [6] was inactive. For the same molecule, the result in experiment [7], in experiment [8], in experiment [9] and in [10] was inactive. In addition, the AC50 in experiment [10] is 148 nM (active).
Take `CC1COC(Cn2cncn2)(c2ccc(Oc3ccc(Cl)cc3)cc2Cl)O1` (configuration not stated): the AC50 in [1] is 25 µM (active); in [2], 32.2 µM (active); in experiment [3], 32.5 µM (active); in experiment [4], 30.4 µM (active); in [5] it was 31.1 µM (active); in experiment [6], 33.8 µM (active). For the same molecule, the AC50 was 30.8 µM (active) in [7], 32.1 µM (active) in experiment [8], 38.2 µM (active) in [9] and 34700 nM (active) in [10].
